Experimental findings from PubChem BioAssay (NCATS) are described below.

Records with an inconclusive call do not appear. The source made the active and inactive calls. Calls follow the shape of the dose curve; as a rule, active = well fitted inhibition curve with a large enough effect; inconclusive = small, poorly fitted or top-dose-only effect; inactive = flat fitted curve, though single readings scatter.
% is scaled to controls: 0 for no effect and ±100 for the full control effect.

Calcium and integrin-binding protein 1 (Homo sapiens), sequence (Q99828 whole entry, looked up): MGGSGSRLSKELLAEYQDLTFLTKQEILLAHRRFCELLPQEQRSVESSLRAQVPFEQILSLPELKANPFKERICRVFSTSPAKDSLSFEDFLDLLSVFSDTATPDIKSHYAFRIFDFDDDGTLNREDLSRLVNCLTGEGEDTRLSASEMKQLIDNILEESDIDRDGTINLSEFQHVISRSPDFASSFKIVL

In the test the target is Calcium and integrin-binding protein 1 (Homo sapiens) (UniProt Q99828). Put plainly: Primary qHTS for Identification of Calcium Integrin Binding Protein 1 (CIB1) Competitor (AID 1508620). Also: top concentration of the series differs between compounds. The conditions noted are these: CIB1-GST / FITC-alphaIIb peptide fluorescence polarization; series mostly up to 114 µM; activity change, negative = inhibition: at the top concentration. The essentials:
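Fluorescence polarization competition: GST-tagged CIB1 (1 uM final) preincubated with compound 15 min at room temperature, then FITC-labelled alphaIIb peptide (100 nM final) added. After 15 min at room temperature, polarization read at Ex 480/Em 540.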
`FC(F)(F)c1ccc(N2CCN(C(=S)Nc3ccccn3)CC2)cc1`: the “activity change, negative = inhibition” value is -22.5% (inactive).

Turning to `O=C(Nc1ccc(-c2nc3ccccc3[nH]2)cc1)c1ccc2sccc2c1`, the “activity change, negative = inhibition” value is 2.1% (inactive).

Consider `Cc1cnc(-c2ccccc2C(C)C)nc1NCc1ccc(-c2cccnc2)cc1`, for which the “activity change, negative = inhibition” value was 10.1% (inactive). To `O=C1c2ccccc2C(=O)N1Cc1cccnc1` belongs -0.263% (inactive); to `Oc1cc(NCc2ccc(F)cc2)cc2cccnc12`, 1.19% (inactive).

As to `COc1ccc(C2Nc3ccccc3C(=O)N2CCc2ccccc2)cc1COc1ccc(NC(C)=O)cc1` (stereo not given), the “activity change, negative = inhibition” value is 0.0291% (inactive). In the case of `O=c1c2ccc(F)cc2nc2sc(Nc3ccc4c(c3)CCC4)nn12`, the “activity change, negative = inhibition” value is 7.1% (inactive). Take `O=C(OCC#CCSc1nnc(-c2ccco2)o1)c1ccc(F)cc1`: the “activity change, negative = inhibition” value was 0.273% (inactive). As to `Cc1cc2c(s1)c1cnn(Cc3cc(OC(F)(F)F)ccc3F)c(=O)c1n2C`, the “activity change, negative = inhibition” value was 6.34% (inactive). To `Cc1cc(C)n2ncc(C(=O)NC(C)C)c2n1` belongs -0.15% (inactive). `c1nc(NCCCN2CCCCC2)c2cc(-c3ccc4c(c3)OCO4)ccc2n1`: the “activity change, negative = inhibition” value was 3.06% (inactive). To `Cc1ccc(CNc2ccc(N3CCNCC3)cc2)cc1` belongs -8.02% (inactive). To `Cc1cc(C)nc(NC(=S)N2CCN(c3cncc4ccccc34)CC2)c1` belongs -3.93% (inactive); to `CCn1cnc2c(NCCc3cccnc3)nc(C#N)nc21`, 6.06% (inactive); to `CC(=O)Nc1sc2c(c1-c1nc3ccccc3s1)CN(C1COC1)C2`, -15.4% (inactive). To `O=C1c2ccccc2NC(c2ccc(-c3ccc(F)cc3)o2)N1O` (stereo not given) belongs -16.1% (inactive); to `Cc1csc(CNc2ncnc3cc(-c4ccc5c(c4)OCO5)ccc23)n1`, -0.0285% (inactive); to `COc1ccc(CN(Cc2ccccc2)C(=O)c2ccccc2O)cc1COc1ccc(NC(C)=O)cc1`, 4.37% (inactive). On to `COc1cc(F)c(S(=O)(=O)N2CCN(S(=O)(=O)c3ccc(N)cc3)CC2)c(F)c1`, for which the “activity change, negative = inhibition” value is -0.56% (inactive).

In the case of `Cc1cnc(-c2ccccc2C2COC2)nc1NCc1ccc(-c2cccnc2)cc1`, the “activity change, negative = inhibition” value was 2.86% (inactive).

On to `CSc1ccc(CNc2ncnc3ccc(-c4c(C)noc4C)cc23)cc1`, for which the “activity change, negative = inhibition” value was 4.78% (inactive).

As for `N#Cc1c(-c2ccc(C(F)(F)F)cc2)no[n+]1[O-]`, the “activity change, negative = inhibition” value is -3.39% (inactive).

As for `Cc1ccc(N2CCC(CNc3nc(-c4ccccc4C(C)C)ncc3F)CC2)cn1`, the “activity change, negative = inhibition” value is 3.46% (inactive). As to `O=C1Nc2ccccc2/C1=C/c1cccc(C(=O)O)c1`, the “activity change, negative = inhibition” value was -9.18% (inactive). To `Cc1csc(CNc2ncnc3ccc(-c4cccnc4)cc23)c1` belongs -12.2% (inactive); to `COc1cccc(C2c3c(ncn(-c4ccccn4)c3=N)Oc3ccc4ccccc4c32)c1` (stereo not given), 8.22% (inactive); to `Cc1ccc(-c2cc(C(=O)Nc3ccc(S(=O)(=O)NCc4nccs4)cc3)c3ccccc3n2)cc1C`, 6.12% (inactive). For `O=C(O)c1ccc2c(c1)C(=O)N([C@H](Cc1ccc(O)cc1)C(=O)O)C2=O`, the “activity change, negative = inhibition” value is -0.01% (inactive). For the compound `O=C(/C=C/c1cccnc1)Nc1cccc([S+](=O)([O-])Nc2ccccc2F)c1`, the “activity change, negative = inhibition” value is -3.4% (inactive).

In the case of `COc1cc(-c2csc(N3CCC(C(N)=O)CC3)n2)cc(OC)c1OC`, the “activity change, negative = inhibition” value was -1.04% (inactive).

`O=C1c2ccccc2C(=O)N1c1ccncc1`: the “activity change, negative = inhibition” value was 1.54% (inactive). To `COc1cc(NC(=O)C(OC(=O)CNC(=O)c2ccccc2)c2ccccc2)cc(C(F)(F)F)c1` (stereo not given) belongs -2.04% (inactive).

Turning to `CCCCC(OC(=O)CNC(=O)c1ccccc1)C(=O)Nc1cc(C(F)(F)F)ccc1Cl` (stereo not given), the “activity change, negative = inhibition” value was 3.67% (inactive). As to `O=C(Nc1sc2c(c1-c1nc3ccccc3s1)CCNC2)C(F)F`, the “activity change, negative = inhibition” value is 9.59% (inactive).

On to `N#Cc1nc(Nc2cccc(Cl)c2)nc(NC2CCCC2)n1`, for which the “activity change, negative = inhibition” value was 10.1% (inactive). To `O=c1c2ccccc2nc2sc(Nc3ccc(Sc4ccccc4)cc3)nn12` belongs 2.89% (inactive); to `Cc1cccc(-c2nnc(C)n2CCCn2ccnc2)c1N`, -0.0463% (inactive). Turning to `Cn1c2cc(B(O)O)sc2c2cnn(Cc3c(F)cccc3F)c(=O)c21`, the “activity change, negative = inhibition” value is -11.8% (inactive). To `Cc1cccc(S(=O)(=O)NC2CCN(C#N)C2)c1` (stereo not given) belongs 3.85% (inactive); to `CC(C)(C)OC(=O)N1CCN(c2ccc(NCc3ccc(-c4ccc(C#N)cc4)o3)nc2)CC1`, 4.28% (inactive).
